Key:
Experiment in all cases: PBM binding z-score (relative to random genomic background probes); higher = stronger binding; sequences stand for … in GC…GCGATTGACAGCGTAGAATGAAGG
[1] = test system: FXR:RXRa (NR concentration 270 nM, RXRa partner concentration 90 nM)
Method in brief: (§1)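 Binding buffer was PBS pH 7.4 with 2% milk, 0.02% Triton X-100, 1 mM DTT, 0.2 mg/mL BSA and 0.4 mg/ml salmon testes DNA. In it, ligand-free nuclear receptor dimers were incubated 1 h on custom Agilent 4×180K protein-binding microarrays carrying double-stranded probes. Antibodies against each partner (one per run) detected binding, and z-scores were calculated against random background probes after regression normalization of scanned fluorescence.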

[2] = test system: LXRa:RXRa (NR concentration 270 nM, RXRa partner concentration 90 nM)
Method in brief: as §1

[3] = test system: LXRa homodimer (NR concentration 270 nM)
Method in brief: as §1

[4] = test system: LXRb:RXRa (NR concentration 270 nM, RXRa partner concentration 90 nM)
Method in brief: as §1

[5] = test system: LXRb homodimer (NR concentration 270 nM)
Method in brief: as §1

[6] = test system: PPARa:RXRa (NR concentration 270 nM, RXRa partner concentration 90 nM)
Method in brief: as §1

[7] = test system: PPARg:RXRa (NR concentration 180 nM, RXRa partner concentration 90 nM)
Method in brief: as §1

[8] = test system: PPARg:RXRa 270nM:90nM, anti-RXR (NR concentration 270 nM, RXRa partner concentration 90 nM)
Method in brief: as §1

[9] = test system: PPARg:RXRa 30nM:10nM, anti-RXR (NR concentration 30 nM, RXRa partner concentration 10 nM)
Method in brief: as §1

[10] = test system: PPARg:RXRa 90nM:30nM, anti-RXR (NR concentration 90 nM, RXRa partner concentration 30 nM)
Method in brief: as §1

[11] = test system: PPARg:RXRa DBDmut IVT, anti-RXR (DBD mutation: RXRa K156A/R161A, NR concentration 270 nM, RXRa partner concentration 90 nM)
Method in brief: as §1

[12] = test system: PPARg:RXRa IVT, anti-PPARg (NR concentration 270 nM, RXRa partner concentration 90 nM)
Method in brief: as §1

[13] = test system: PPARg DBDmut:RXRa IVT, anti-PPARg (DBD mutation: PPARg1 K132A/R137A, NR concentration 270 nM, RXRa partner concentration 90 nM)
Method in brief: as §1

[14] = test system: PPARg DBDmut IVT, anti-PPARg (DBD mutation: PPARg1 K132A/R137A, NR concentration 270 nM)
Method in brief: as §1

[15] = test system: PPARg homodimer (NR concentration 180 nM)
Method in brief: as §1

[16] = test system: PXR homodimer (NR concentration 270 nM)
Method in brief: as §1

[17] = test system: RARa:RXR (NR concentration 270 nM, RXRa partner concentration 90 nM)
Method in brief: as §1

[18] = test system: RARa homodimer (NR concentration 270 nM)
Method in brief: as §1

[19] = test system: RARb:RXRa (NR concentration 270 nM, RXRa partner concentration 90 nM)
Method in brief: as §1

[20] = test system: PXR:RXRa (NR concentration 270 nM, RXRa partner concentration 90 nM)
Method in brief: as §1

Row | Sequence | PBM binding z-score [1] | PBM binding z-score [2] | PBM binding z-score [3] | PBM binding z-score [4] | PBM binding z-score [5] | PBM binding z-score [6] | PBM binding z-score [7] | PBM binding z-score [8] | PBM binding z-score [9] | PBM binding z-score [10] | PBM binding z-score [11] | PBM binding z-score [12] | PBM binding z-score [13] | PBM binding z-score [14] | PBM binding z-score [15] | PBM binding z-score [16] | PBM binding z-score [17] | PBM binding z-score [18] | PBM binding z-score [19] | PBM binding z-score [20]
1 | ATCGAAAGGTCGAAGGTGACTATACCCACCCGAA | 4.54 | 3.72 | 0.344 | 3.07 | 0.925 | 4.92 | 5.16 | 5 | 2.71 | 4.38 | 0.283 | 2.43 | 0.926 | 0.616 | 2.37 | 0.106 | 4.31 | 0.973 | 3.79 | –
2 | ATATGTAGGTTAGGGGCATTCAGAAAGTAGGGAA | 1.64 | 1.47 | 0.824 | 3.01 | 2.52 | 3.8 | 5.77 | 5.21 | 2.78 | 4.77 | 6.62 | 6.65 | – | 1.93 | 2.07 | 1.48 | 1.52 | 1.74 | 1.86 | 1.43
3 | ATGTGTAGGTTACATCCGGGTCATTCAGGCTATG | 2.23 | 4.19 | 1.76 | 2.87 | 0.855 | 3.45 | 2.44 | 2.64 | 0.934 | 2.02 | 2.96 | 4.13 | 1.02 | 1.88 | 3.03 | 2.51 | 4.01 | 1.12 | 2.37 | –
4 | CGAACTAGGTCAAAGGACAGTAAAAGGCGACGTA | 4.06 | 2.48 | 0.208 | 2.04 | -0.428 | 5.67 | 9.93 | 8.18 | 7.65 | 8.57 | 8.07 | 8.42 | – | 0.249 | 1.7 | 0.0773 | 2.09 | 0.769 | 4.06 | 1.14
5 | ATATGTAGGTTACGGTCATTCAGAAAGTAGGGAA | 2.04 | 2.49 | 1.64 | 1.74 | 1.02 | 4.35 | 7.06 | 5.67 | 3.24 | 5.02 | 7.69 | 8.18 | – | 1.83 | 2.04 | 0.516 | 1.47 | 0.836 | 2.89 | 0.971
6 | ACTAGTAGGTCAGCTGAGGTCACACACAATTCGG | 6.7 | 6.09 | 5.43 | 5.14 | 1.5 | 5.36 | 7.75 | 6.54 | 4.28 | 6.26 | 7.68 | 7.77 | 2.63 | 2.31 | 6.08 | 4.54 | 6.25 | 4.07 | 5.01 | –
7 | CCTACTGGGTCATTCAGAGGTCATTGATCATATG | 5.47 | 6.23 | 6.38 | 5.36 | 1.42 | 5.41 | 6.55 | 5.9 | 3.21 | 5.33 | 6.17 | 7.04 | 1.98 | 0.698 | 6.37 | 3.7 | – | 1.17 | 4.51 | –
8 | AGAACGAGGGCAATGAGTTCATAGCACGGGTGGC | 1.78 | 2.26 | 1.48 | 1.11 | -0.445 | 2.83 | 2.16 | 1.57 | 0.0417 | 0.912 | 3.4 | 3.12 | 0.564 | 0.148 | 0.482 | 15.2 | 2.56 | 0.017 | 2.79 | –

Source: the supplement of paper PMC6555819
